Assay outcomes (PubChem)
Hits are enriched below; roughly 3.5% of the tested compounds scored in any of these assays.
TEAD-YAP block: TEAD-YAP interaction inhibition, primary screen, TEAD-YAP interaction inhibitor project, luminescence, HEK-TIYL cells; actives 1.4% (n = 640,000); AID 1259422, 2018; TEAD-Gal4/YAP UAS-luciferase luminescence; inhibition, % at 9.12 µM; in the data active = inhibition above about 32%
GPR151 activ: activators of human GPR151, primary screen, cell-based, PathHunter beta-arrestin, luminescence; G-protein coupled receptor 151 (Homo sapiens), Q8TDV0; PathHunter beta-arrestin GPR151 cells; activation, % at 11.2 µM; actives 1% (n = 650,000); AID 1508602, 2020; in the data active = activation above about 4.9%
FBW7 activator: FBW7 E3 ligase activators, primary screen, biochemical, AlphaScreen, human; F-box/WD repeat-containing protein 7 (Homo sapiens), Q969H0; AlphaScreen FBW7–phospho-cyclin E peptide binding, activator screen; normalized activity (activation), % at 26.1 µM; actives 0.13% (n = 650,000); AID 1259310, 2017; in the data active = normalized activity above about 1.9%;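 note: purified mutant Fbw7 with reduced substrate affinity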
MITF inh: MITF inhibitors, primary screen, biochemical, AlphaScreen, human; AlphaScreen MITF homodimerization, bead proximity signal; inhibition, % at 2.6 µM; actives 0.91% (n = 650,000); in the data active = inhibition above about 50%
Target sequence (O75030 whole entry, looked up): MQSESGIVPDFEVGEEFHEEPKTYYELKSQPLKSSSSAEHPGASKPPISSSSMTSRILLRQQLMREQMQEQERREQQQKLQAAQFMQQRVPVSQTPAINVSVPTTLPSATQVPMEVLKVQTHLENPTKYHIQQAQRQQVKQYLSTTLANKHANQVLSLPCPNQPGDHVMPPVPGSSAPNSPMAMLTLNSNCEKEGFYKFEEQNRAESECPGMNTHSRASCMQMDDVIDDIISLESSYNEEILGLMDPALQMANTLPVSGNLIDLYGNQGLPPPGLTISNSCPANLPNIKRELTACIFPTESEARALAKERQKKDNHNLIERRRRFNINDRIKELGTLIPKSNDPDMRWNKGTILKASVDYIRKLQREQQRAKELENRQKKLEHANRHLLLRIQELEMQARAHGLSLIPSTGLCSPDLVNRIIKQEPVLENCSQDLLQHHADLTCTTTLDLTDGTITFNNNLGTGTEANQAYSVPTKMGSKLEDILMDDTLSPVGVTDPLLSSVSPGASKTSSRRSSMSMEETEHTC
A number is an active result; n = inactive.

SMILES	TEAD-YAP block	GPR151 activ	FBW7 activator	MITF inh
CC1CCCN(Cc2nc3c(c(=O)n(C)c(=O)n3C)n2Cc2ccc(Cl)cc2)C1 (centres undefined)	n	n	n	n
Cc1nc2sccn2c1C(=O)NCc1ccc(Oc2ccccc2)cc1	n	n	n	n
O=C(Nc1cccc2ccccc12)c1cc([N+](=O)[O-])ccc1Cl	60	n	n	n
O=[N+]([O-])c1ccc(Sc2nnnn2-c2ccccc2)c(Cl)c1	34.4	n	n	n
Cc1ccc(/C=C2/SC(=S)N(CO)C2=O)o1	n	n	n	85.0
CC(Sc1nnc(N)s1)C(=O)Nc1nccs1 (centres undefined)	n	n	n	n
c1cc(-n2cnc3c(NCCN4CCOCC4)nc(N4CCOCC4)nc32)cs1	56	n	n	n
Cc1cnc(Nc2ccc(N3CCOCC3)cc2)nc1Nc1ccc(N2CCOCC2)cc1	42	n	n	n
CC1C(O)=C(c2nc3ccccc3[nH]2)c2nc(=O)c3ccccc3n21 (centres undefined)	54	n	n	n
COc1ccc(OCC(=O)Nc2ccc(-c3cc4ccccc4oc3=O)c(C)c2)cc1	n	n	n	n
Cc1cc(Cl)ccc1OCC(=O)N1CCN(S(C)(=O)=O)CC1	n	n	n	n
Cc1ccc(C)n1-c1ccc(Cl)c(C(=O)O)c1	n	n	n	n
O=C(CCCc1nc(-c2ccc(Cl)cc2)no1)NC1CCCC1	34	n	n	n
CNC(=S)NNC(=O)c1ccc(O)cc1	n	n	n	n
O=C1c2cccnc2C(=O)N1c1ccc(Oc2ccccc2)cc1	n	n	n	n
O=C(O)CSc1nnc(NC(=O)c2ccc(Cl)cc2Cl)s1	n	n	n	n
CCOc1ccccc1NC(=O)c1cc(S(=O)(=O)NCc2ccccc2)ccc1F	n	n	n	n
CCC(=O)NC(c1ccc(OC)c(OC)c1)c1ccc2cccnc2c1O (centres undefined)	87	n	n	59
O=C(NS(=O)(=O)c1cccc([N+](=O)[O-])c1)C(=O)c1ccccc1	n	n	n	n
Nc1ccc2nc(/C=C/c3ccccc3)[nH]c2c1	n	n	n	n
O=C(CCC1(Cc2ccc(F)cc2)CCC(=O)N1)NCc1c(F)cccc1F (centres undefined)	35.6	n	n	n
Cc1cc(C)c2nc3nc(C)c(C)cc3c(N)c2c1	80.5	n	n	n
CCOc1ccc(N2C(=O)NC(=O)/C(=C\c3ccc(O)c(OC)c3)C2=O)cc1	n	n	n	n
O=C(NCCc1ccncc1)C1CCN(C(=O)NCc2cccs2)CC1	n	n	n	n
CC(=O)N(/C=C1\Sc2ccccc2C1=O)c1ccc(C)cc1	70	n	n	n
SMILES	TEAD-YAP block	GPR151 activ	FBW7 activator	MITF inh
NC(=O)CSc1nnc(-c2ccncc2)n1-c1cccc(C(F)(F)F)c1	n	n	2.6	n
O=C(OCC(=O)N1CCN(Cc2ccccc2)CC1)c1cc(O)c(O)c(O)c1	n	n	n	84.0
CCOC(=O)CNC(=O)c1ccc(OC)c(I)c1	n	n	n	n
O=C1C(=O)N(Cc2cccnc2)C(c2cccc(Oc3ccccc3)c2)/C1=C(/O)c1ccc(Cl)cc1 (centres undefined)	n	n	n	n
COc1ccccc1-n1c(C)cc(/C=C2\C(=N)N3N=CSC3=NC2=O)c1C	74.6	n	n	n
CCOC(=O)CCCCC(=O)c1[nH]c(=O)[nH]c1Cn1ccnc1	n	n	n	n
CC1CN(CCOc2ccc(Cl)cc2Cl)CC(C)O1 (centres undefined)	n	n	n	n
Cc1ccc(NN=c2c(=O)c3ccccc3c2=O)cc1	n	n	n	n
COc1cc(C(=O)Oc2ccc3c(c2)C(C)=CC(C)(C)N3C(=O)c2cc(OC)c(OC)c(OC)c2)cc(OC)c1OC	n	n	n	n
O=C1N[C@@H](Cc2ccccc2)C(=O)N2CCN(Cc3ccc(Cl)cc3)C[C@H]12	n	n	2.1	n
Cc1cccc(N2C(=O)NC(=O)/C(=C\c3ccoc3)C2=O)c1	n	n	n	57.6
Cc1cc(Nc2ccc(Cl)cc2)nc(N)n1	n	n	n	n
C=CCN1C(=O)/C(=C\c2ccc(-c3ccc(C(=O)O)cc3)o2)C(=O)NC1=S	n	n	n	n
Cc1ccc2nc(-c3ccccc3)cc(C(=O)Nc3ccc(Cl)c(Cl)c3)c2c1	n	n	n	n
c1nc(NCC2CCCCC2)c2ccsc2n1	36	n	n	n
Cc1cc(Br)ccc1N1C(=O)/C(=C/c2ccc(Br)cc2)C=C1c1ccccc1	n	n	n	n
CN(C)CCN(C)c1nc([C@H](N)Cc2cccc(F)c2)nc2ccc(-c3cn[nH]c3)cc12	n	n	2.7	n
O=C1C(=O)N(CCCOc2ccccc2Cl)c2ccccc21	n	n	n	n
CC(=O)c1cccc(NC(=O)c2ccc(C)cc2)c1	n	n	n	n
CSc1ccc(/C=C2\C(=O)ON=C2C)cc1	n	n	n	79
CC(=O)c1c(C)[nH]c(C(=O)CN(C)Cc2c(F)cccc2Cl)c1C	49	n	n	n
COc1ccc(OCC(=O)Nc2cc(-c3nc4cc(C(C)C)ccc4o3)ccc2Cl)cc1	70.0	n	n	n
COc1ccc(N2C(N)=C(C#N)C(c3ccsc3)C3=C2CCCC3=O)cc1 (centres undefined)	45	n	n	n
O=C(N/N=C/c1ccccc1O)c1cccc2cc[nH]c12	81	n	n	n
CC1=CC2=NC(=O)/C(=C\c3cc(C)n(-c4cc(C)ccc4C)c3C)C(=N)N2O1	60.7	n	n	n
SMILES	TEAD-YAP block	GPR151 activ	FBW7 activator	MITF inh
CC1=C/C(=C/c2ccc(-c3ccccc3[N+](=O)[O-])o2)C(=O)O1	n	n	n	n
O=C1NC(=O)N(c2cccc(Cl)c2)C(=O)/C1=C/c1ccc(I)o1	n	n	n	67
Cc1ccc(S(=O)(=O)Oc2ccc(/C=N/N=C(N)N)cc2)cc1	n	n	n	n
O=C(/C=C/c1cccs1)NC(=S)NNC(=O)c1cccnc1	n	n	n	n
O=C(Nc1ccccc1)c1cccc(S(=O)(=O)N2CCCc3ccccc32)c1	n	n	n	n
C=CCOc1cccc(C(=O)NCCN(C)C)c1	n	n	n	n
COc1ccc(NCC(=O)n2c(C)c(C)c3ccccc32)cc1	52.5	n	n	n
CCCN1C(=O)c2ccc(C(=O)Nc3ccc(C(=O)O)cc3)cc2C1=O	53	n	n	n
Cc1ccc(C(=O)c2cccc(N)c2)cc1C	56.6	n	n	n
OCc1ccccc1-c1cnn2c(NCc3cccs3)ccnc12	62.7	n	n	n
